# According to the supplement of paper PMC6555819:
# Tested on: PPARa:RXRa (NR concentration 270 nM, RXRa partner concentration 90 nM)
# Experiment: PBM binding z-score (relative to random genomic background probes); higher = stronger binding; sequences stand for … in GC…GCGATTGACAGCGTAGAATGAAGG
# Protocol: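 Protein-binding microarray (Agilent 4x180K custom design, double-stranded 60-nt probes: 5' GC cap, 34-nt variable region, 24-nt constant primer region; full probe sequence given). Purified or IVT nuclear receptor:RXRα heterodimers (3:1 NR:RXRα, mostly 270:90 nM) or homodimers were incubated for 1 h in PBS with 2% milk and no ligand, then detected with Alexa488 antibodies. Fluorescence from o1-orientation probes (~5 replicates averaged) was converted to z-scores against 500 random hg19 background probes. Variable regions are seed direct-repeat (DR0–DR5) sites, all their single-nucleotide variants and half-site ablations.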
row,Sequence,PBM binding z-score
1,AGTCAAAGTTGAGGACGAGGTAACGTAAAGCACG,0.937
2,AGCGAAAGGTCGAGGTGAGTATAGAGAAAGGGAA,4.51
3,TCTAGTTGGTCACGGAGGACACACACGACGGGTA,0.752
4,GCTTAAGGGTCAAAGGTTATAGCATGAATAGAAT,7.18
5,CCTAGTGGGCCAAGGTCATTGATCAGTCAAAGCA,3.87
6,CAAACCAGGTCAAGAGGTCAAAGTCCGCTTCCCG,6.68
7,CAAACCAGGTCACAGAGGTCAAAGTCCGTGCGTA,6.49
8,ATCTCTAGGTTAAGATAGTTCAGTGAATGCAAAT,1.77
9,AATACAGGGTCATCGTACGCCAGAGTACGCACAG,5.99
10,TTGCCTAGGTCATTGGGCCAGTATAGTACGCATC,3.86
11,CCGACTGGGGCAAGGTCACCATAACGCACAGCCA,4.2
12,ACTTACGGGTCAACGAGGTCATAGCACGCGTATA,6.12
13,GCATATAGGTAATACAAGGTCAAAGTCCGATTGT,4.21
14,CGCACTAGGTCATCCAGGACAGTGAATACATTGA,4.49
15,CCTAGTTGGTCAAGGTCACATACGCTATAGGTAC,4
16,CCTTACGGGTTACTCCAGGTTATAGCATCGGAGT,1.45
17,TCTGCTAGGTCATCGATGGTCAGCTAATCTGCTA,3.2
18,AGAACGAGGTCACGCTGAGTTGATAGCAGAGTAG,6.34
19,AGTCAAAGTTCAGGACGAGGTAACGTTAAGCACG,3.34
20,TCGTGTAGGTTACGGGGGCATTCAGGGATGAAGA,4.58

row,Sequence,PBM binding z-score
1,AATACAAGGTCATCGTAGGCCAGAGTACGCACAG,5.75
2,ATTTGTAGGTTACATCCGGGTCATTCAGGCTATG,4.12
3,TAGCCGAGGTCATTCAGGGGCCAGTATAGAAAGC,6.23
4,TCTAGTTGGTCAAAGGTCACGCACTCGAAATGCG,6.76
5,ATATGTAGGTTAGGGGTCATTCAGGTTGGTTCGC,6.51
6,AGAATGAGGTTAAACGTAGATCAGGGAAGAAAGT,4.4
7,TCTTGTAGGTCAATAGAGGTTAAGAAAGTGCGCT,5.13
8,CCTACTGGGCCACTAAAGGTCATTGATTCAGTGA,4.62
9,CGAACTAGGTCAAGGACAGTAAATCTCCGCACGC,4.71
10,CAAACAAGGTCAAAGGTCAAAGTCGAGCCAACCA,7.41
11,CCTTACGGGTCACTGACAGGTTATAGCGTTTGGA,5.13
12,GCTTACAGGTCAAAGGTTATAGCATGAATAGAAT,7.1
13,ACGCGGAGGACAAAGGTCAGAGCTACGCCAGTGA,4.75
14,CCTACTGGGCCAAAAAGTTCATTGATGCCGATAA,1.72
15,CAAACTAGGTCACTAAAGGTCAAAGTCGAATGAC,6.51
16,CCTTACGGGTCACTCCAGGTTATATCATCGGAGT,4.5
17,CCTACGGGGCCACGAAAGGTCATTGATTCAGTGA,4.69
18,CGTCCAAGGTCAAAGGTCATTGAAGAGATGACGG,7.33
19,CCTACTCGGCCAAAAAGGTCATTGATGCCGATAA,4.87
20,TACCCTAGGTCATTGGGCCAGTATAGTACGCATC,4.06
